# High-throughput results: PubChem BioAssay, Broad Institute
# A selection follows.
# aSyn 5UTR act – Activators via SNCA 5'UTR binding, MLPCN; activity score, % (tested at 7.5 µM), hits read low; alpha-synuclein 5'UTR reporter, activators screen; 300,000 tested, 7.1% active; in the data active = activity score below about -60%
# * marks the source's active call; other numbers are inactive results.
SMILES,aSyn 5UTR act
CCOC(=O)c1c(C)nc2c3ccccc3ccn12,-91*
Cc1cc(N)c2cc(NC(=O)/C=C/c3ccccc3Cl)ccc2n1,107
CC(/C=N/Nc1nc2ccccc2[nH]1)=C\c1ccccc1,-70*
N=c1c2c(n(Cc3cccc(Cl)c3)c3c1CCC3)CCCC2,55
COc1cccc(/C=C2\CCC(C3CCCC3)C2=O)c1 (stereo not drawn),-99*
CC(=O)c1csc(COc2ccccc2)n1,-109*
CCCCOc1ccc(C(=O)N2CCCC2)cc1,-63*
CCOC(=O)c1[nH]c2ccc(OC)cc2c1NC(=O)c1ccccc1C(=O)O,-65*
Cc1ccc2nc(-c3ccc4c(c3)NC(=O)CO4)cn2c1,-80*
O=[N+]([O-])c1ccc(O)c(C=Nc2ccc3c(c2)OCO3)c1,-86*
CCOc1cc(-c2nc3ccccc3s2)ccc1O,-98*
CCOC(=O)/C(C#N)=C\C=C1C=CN(C)C=C1,-150*
Oc1ccc(-c2csc(Nc3ncccn3)n2)cc1,-154*
O=C(Nc1ccc2oc(=O)ccc2c1)c1ccc(-c2cccc([N+](=O)[O-])c2)o1,92
COCCn1c(COc2ccc(C)cc2)nc2ccccc21,-95*
CCCc1ccc(-c2cc(NC(=O)CSc3n[nH]c(N)n3)n(-c3ccccc3)n2)cc1,-141*
Clc1ccccc1CSc1nnc(-c2ccncc2)o1,-127*
Cc1cc(C(=O)NNC(=S)NC(=O)/C=C/c2ccccc2Cl)n[nH]1,-94*
CN(C)c1ccc(Nc2ccc([N+](=O)[O-])cn2)cc1,-162*
CCOc1ccccc1N1CCN(C(=O)c2cn(CC3CCCCC3)nn2)CC1,-84*
COC(=O)c1cccc(C(=O)Nc2ccc(C)cc2Br)n1,-155*
CC(C)(C)c1ccc(Cn2c(=N)n(CC(O)c3ccco3)c3ccccc32)cc1 (stereo not drawn),101
Oc1cc(NCc2cccnc2)ccc1-c1nc2ccccc2o1,-100*
N#CCC(=O)N/N=C\c1ccc(OC/C=C/c2ccccc2)cc1,-146*
CCOC(=O)c1ccc(NC(=O)CSc2nc(SC)ns2)cc1,-107*
SMILES,aSyn 5UTR act
CCOc1cc(/C=C2\CN(C)C/C(=C\c3ccc(O)c(OCC)c3)C2=O)ccc1O,96
Cc1ccc(-c2cc(C(=O)N/N=C/c3c(C)nn(C)c3C)c3ccccc3n2)cc1C,-73*
Brc1ccc(N/N=C(/N=Nc2nn[nH]n2)c2ccccc2)cc1,97
Cc1nc(/N=C\N(C)C)sc1C(=O)Nc1ccccc1,-79*
Cc1ccc(NC(=O)c2c(C)nc3ccccn23)cc1C,-152*
CC(=O)n1c(Cl)c(NC(=O)CCl)c2ccccc21,-80*
c1ccc(CCNc2ncnc3ccccc23)cc1,-117*
COc1ccc(OCCOc2ccc(C)nc2[N+](=O)[O-])cc1,-106*
Cc1cccc2c1cnn2C(=O)Nc1cc(F)ccc1F,-178*
Clc1ccc(OCc2nnc(-c3ccccc3Br)o2)c(Cl)c1,-144*
CC(C)COC(=O)/C(C#N)=C/c1cn(Cc2ccccc2)c2ccccc12,80
CC(C)c1ccc2oc(-c3ccc(NC(=O)c4ncn[nH]4)cc3)nc2c1,-80*
COc1ccc(-c2cc(=O)c3c(O)c(OC)c(O)cc3o2)cc1,70
COc1nc(Nc2ccc(C(C)C)cc2)nc(OC)n1,-111*
O=C(Nc1cccc(O)c1)c1c(O)c2ccccc2[nH]c1=O,-92*
Cn1nc(OC(=O)Nc2ccc(Cl)cc2)cc1C(F)(F)F,-85*
CC(C)c1cc(C(=O)Nc2cc(Cl)ccc2O)no1,-290*
CC(C)(C)c1ccc(-c2noc(-c3ccc4c(c3)CCO4)n2)cc1,-157*
C#CCN1C(=O)S/C(=C\c2ccc(-c3ccc(Cl)c(C(=O)O)c3)o2)C1=O,-93*
CCN(CC)c1ccc(/C=N/NC(=O)c2cnccn2)cc1,-85*
CC(C)C(=O)Nc1ccc(NC(=O)c2cc3ccccc3o2)cc1,-90*
Cc1ccc(C(=O)N/N=C2\CCCc3ccccc32)c(C)c1,-161*
O=c1oc2cc(OCc3c(F)cccc3Cl)ccc2cc1-c1ccccn1,-107*
O=c1[nH]c(/C(Cl)=C/c2cccc(F)c2)nc2cc(C(F)(F)F)ccc12,-162*
Cc1ccc(-c2cc(C(=O)NCc3ccco3)no2)cc1,-154*
SMILES,aSyn 5UTR act
Cc1cc(C)nc(NC(=O)/C=C/c2ccccc2Cl)n1,-161*
COc1ccc(NC(=O)Nc2cc(C)ccc2F)cc1OC,-77*
Cc1cc(O)c(NC(=O)c2cccc([N+](=O)[O-])c2)cc1C,-79*
COc1cc(/C=N/NC(=O)CC2(C)OCCCO2)ccc1OCc1ccccc1,-65*
O=C(CSc1nnc(NC(=O)c2ccccc2F)s1)NCC1CCCO1 (stereo not drawn),-72*
COc1ccc(/C=C/C(=O)NC2CCCCCCC2)cc1S(=O)(=O)N1CCOCC1,-112*
Cn1ccsc1=NC(=O)c1ccc(OC(F)(F)F)cc1,-77*
CCCc1ccc2oc(C(=O)N(C)Cc3ccn[nH]3)c(C)c2c1,-85*
O=C(CN1CCCC1)Nc1nnc(-c2cccs2)s1,-118*
Cn1ccnc1SCC(=O)Nc1ccc2nc(SCC(=O)NC3CC3)sc2c1,-152*
COc1ccccc1-c1ccc(=O)n(CC(=O)NCc2cccs2)n1,-73*
O=c1cc(-c2ccccc2)nc2cc(-c3ccc(Br)cc3)[nH]n12,-94*
O=C(CSc1nnc(-c2ccccc2O)o1)N1CCOCC1,-69*
O=C(CC(=O)Nc1ccccc1)Nc1ccccc1,-69*
Cc1ccc(-c2nc3ccccc3o2)cc1NC(=O)c1ccc2c(c1)OCO2,-151*
Fc1ccc(NC(=S)NN=C2CCCCCC2)cc1,-75*
COC(=O)c1c(-c2ccccc2)csc1NC(=O)c1c(-c2ccccc2)noc1C,65
O=C(Nc1ccc(N2CCOCC2)cc1)Nc1cnsn1,-114*
CC12CCC(C(=O)Nc3nc4ccccc4s3)(OC1=O)C2(C)C (stereo not drawn),-113*
O=C(Nc1nnc(CCc2ccccc2)s1)c1cccs1,-80*
COc1ccc(/C(C)=N/Nc2cccc(C(=O)O)c2)cc1OC,-113*
CC(=Nc1cccc(C)c1)c1sc2ccccc2c1O,-215*
O=C1CC(c2ccccc2)Sc2nc3ccccc3n21 (stereo not drawn),-196*
CC(C)Nc1nnc(SCC(=O)Nc2ccc3c(c2)C(=O)c2ccccc2C3=O)s1,-184*
O=c1c2ccccc2nnn1CSc1nnc2ccccn12,-93*
SMILES,aSyn 5UTR act
O=C(CCCc1c[nH]c2ccccc12)N1CCCCCC1,-73*
COc1cc(-c2noc(C)c2/C=C/c2ccc(OC(C)=O)cc2)cc(OC)c1OC,95
COc1ccc(/C=N/Nc2ncccc2[N+](=O)[O-])c(OC)c1,-122*
Cc1ccccc1C(=O)Nn1cnc2ccccc2c1=O,-79*
O=C(Sc1cccc2cccnc12)c1ccccc1Br,-242*
COc1ccccc1NC(=O)C(C/C=C(\C)Cl)C(C)=O (stereo not drawn),-73*
CN(C)S(=O)(=O)c1ccc(NC(=O)c2ccccn2)cc1,-79*
O=c1oc2ccccc2cc1-c1csc(Nc2nc3ccc(F)cc3s2)n1,-115*
CCOc1ccc(/C=N/Nc2ccccc2)cc1,-75*
CC(C)=CC(=O)Nc1nnc(-c2ccccc2)s1,-187*
FC(F)(F)c1ccc2c(c1)nc1n2CCCC1,-65*
COc1ccc2cc(/C=N/NC(=O)c3ccc(CN(c4ccc(C)c(C)c4)S(C)(=O)=O)cc3)c(Cl)nc2c1,65
O=C(N/N=C/c1ccncc1)c1ccccn1,-90*
CC(=O)N/C(N)=N/c1nc2cc([N+](=O)[O-])ccc2o1,-97*
Cc1ccc(-c2nnc(-c3ccc4c(c3)OCO4)o2)cc1,-116*
O=C(Nc1ccc(Cl)cc1)N1CC=CCC1,-134*
CC1Cc2cc(/C(O)=C3/C(=O)C(=O)N(Cc4ccco4)C3c3cccs3)ccc2O1 (stereo not drawn),-82*
